Test system: Vero E6 infected with SARS-CoV-2
Experiment: inhibition of SARS-CoV-2 cytopathic effect; higher = more antiviral protection, active = above 15
Conditions: 48 h

Measured: inhibition of SARS-CoV-2 cytopathic effect

CCCCCCCCNC(=O)/C(C#N)=C/c1cn(CCCN(C)C)c2ccccc12 [dynole-34-2]
inactive: 1 nM 5.01% | 8.33 nM 2.28% | 100 nM 2.72% | 833.33 nM 0.28% | 10000 nM 12.6%

C[n+]1c2cc(N)ccc2cc2ccc(N)cc21 [acriflavinium]
inactive: 1 nM -3.77% | 8.33 nM -2.4% | 100 nM -2.84% | 833.33 nM -0.42% | 10000 nM -5.69%

O=C(O)[C@H](O)c1ccccc1 [mandelic-acid]
inactive: 1 nM -0.12% | 8.33 nM 3.41% | 100 nM 3.65% | 833.33 nM 2.65% | 10000 nM -2.37%

CN(C)C/C=C/C(=O)Nc1cc2c(Nc3ccc(F)c(Cl)c3)ncnc2cc1O[C@H]1CCOC1 [afatinib]
inactive: 1 nM -2.03% | 8.33 nM -3.01% | 100 nM -5.33% | 833.33 nM -8.01% | 10000 nM -9.49%

Nc1n[n+]([O-])c2ccccc2[n+]1[O-] [tirapazamine]
inactive: 1 nM -0.88% | 8.33 nM 0.77% | 100 nM 2.11% | 833.33 nM 0.37% | 10000 nM 2.74%

C=CC[N+]1([C@H]2C[C@H]3[C@@H]4CC[C@H]5C[C@H](O)[C@@H](N6CCOCC6)C[C@]5(C)[C@H]4CC[C@]3(C)[C@H]2OC(C)=O)CCCC1
inactive: 1 nM -0.55% | 8.33 nM -0.87% | 100 nM 2.36% | 833.33 nM 1.73% | 10000 nM 0.75%

CC(C)c1cccc2c1OC(C(C)C)C(=S)N2CC(=O)O (stereo not given)
inactive: 1 nM -0.74% | 8.33 nM 3.31% | 100 nM 1.03% | 833.33 nM 1.02% | 10000 nM -0.31%

Fc1ccc(C(OCCN2CCN(CCCc3ccccc3)CC2)c2ccc(F)cc2)cc1 [vanoxerine]
inactive: 1 nM -2.38% | 8.33 nM -0.72% | 100 nM 2.06% | 833.33 nM -3.95% | 10000 nM -11.6%

Cc1coc2c1C(=O)C(=O)c1c-2ccc2c1CCCC2(C)C [tanshinone-IIA]
inactive: 1 nM -0.65% | 8.33 nM 2.92% | 100 nM 0.8% | 833.33 nM -7.33% | 10000 nM -6.78%

CC(=O)c1cnc2ccc(-c3cc(Cl)c(O)c(Cl)c3)nc2c1N[C@H]1CC[C@H](CN(C)C)CC1
inactive: 1 nM -1.51% | 8.33 nM 0.72% | 100 nM -1.37% | 833.33 nM 0.11% | 10000 nM -5.46%

O=C(NC1CCN(CCc2c[nH]c3ccccc23)CC1)c1ccccc1 [indoramin]
inactive: 1 nM 0.38% | 8.33 nM 1.24% | 100 nM 0.6% | 833.33 nM -1.28% | 10000 nM -4.57%

CN1[C@@H]2C[C@@H](O)C[C@H]1[C@@H]1O[C@@H]12 [scopine]
inactive: 1 nM -0.81% | 8.33 nM -0.43% | 100 nM -0.08% | 833.33 nM 1.5% | 10000 nM -0.8%

Nc1nc(NC[C@H]2CC[C@H](CNS(=O)(=O)c3cccc4ccccc34)CC2)nc2ccccc12
inactive: 1 nM -0.54% | 8.33 nM -0.03% | 100 nM 0.19% | 833.33 nM -0.88%
active: 10000 nM 29.5%

NC(=O)c1cnc2[nH]ccc2c1N[C@@H]1[C@@H]2CC3C[C@H]1C[C@@](O)(C3)C2
inactive: 1 nM -1.55% | 8.33 nM -1.31% | 100 nM -1.46% | 833.33 nM -0.12% | 10000 nM -1.65%

c1ccc2sc(N3CCN(Cc4ccc5c(c4)OCO5)CC3)nc2c1 [2-[1-(4-piperonyl)piperazinyl]benzothiazole]
inactive: 1 nM -3.54% | 8.33 nM -1.04% | 100 nM -3.92% | 833.33 nM -3.68% | 10000 nM -2.73%

c1ccc2[nH]c(-c3cscn3)nc2c1 [tiabendazole]
inactive: 1 nM 2.1% | 8.33 nM 1.24% | 100 nM -0.24% | 833.33 nM 0.7% | 10000 nM -0.19%

O=C(CCN1CCN(C(=O)OCc2cc(Cl)cc(Cl)c2)CC1)c1ccc2[nH]c(=O)oc2c1
inactive: 1 nM 3.18% | 8.33 nM 5.29% | 100 nM 2.77% | 833.33 nM 4.56% | 10000 nM 1.71%

Cc1ncc([N+](=O)[O-])n1CC(C)O (stereo not given) [secnidazole]
inactive: 1 nM -4.41% | 8.33 nM -8.4% | 100 nM -5.52% | 833.33 nM -10.4% | 10000 nM -9.47%

CNC(=O)c1ccc(Nc2ncc(C(F)(F)F)c(NCc3nccnc3N(C)S(C)(=O)=O)n2)cc1 [defactinib]
inactive: 1 nM -2.21% | 8.33 nM -4.25% | 100 nM -0.22% | 833.33 nM -2.59% | 10000 nM -4.28%

CC(=O)OCC(=O)[C@H]1CC[C@H]2[C@@H]3CC[C@H]4C[C@H](O)CC[C@]4(C)[C@H]3C(=O)C[C@]12C [alfadolone-acetate]
inactive: 1 nM 3.28% | 8.33 nM 3.18% | 100 nM 2.11% | 833.33 nM 1.64% | 10000 nM -4.57%

NCCCC(O)(P(=O)(O)O)P(=O)(O)O [alendronate]
inactive: 1 nM -2.08% | 8.33 nM -1.44% | 100 nM 0.15% | 833.33 nM -0.56% | 10000 nM -0.44%

CC(=O)O[C@@]12CO[C@@H]1C[C@H](O)[C@@]1(C)C(=O)[C@H](O)C3=C(C)[C@@H](O)C[C@@](O)([C@@H](OC(=O)c4ccccc4)[C@H]21)C3(C)C [10-deacetylbaccatin]
inactive: 1 nM -0.5% | 8.33 nM 0.94% | 100 nM -1.67% | 833.33 nM -4.55% | 10000 nM -2.63%

CC(C)(CO)c1cc2cc(NC(=O)C3(c4ccc5c(c4)OC(F)(F)O5)CC3)c(F)cc2n1C[C@@H](O)CO [tezacaftor]
inactive: 1 nM 0.35% | 8.33 nM 0.97% | 100 nM -1.35% | 833.33 nM 1.62% | 10000 nM 0.29%

O=c1[nH]c([C@@H]2CCCN2)nc2c1oc1ccc(Cl)cc12
inactive: 1 nM -0.27% | 8.33 nM 0.12% | 100 nM 1.61% | 833.33 nM -0.54% | 10000 nM -2.54%

COc1cc(NC(=O)Nc2cccc(CNC(=O)O[C@H]3CCOC3)c2)ccc1-c1cnco1 [merimepodib]
inactive: 1 nM 0.31% | 8.33 nM 0.11% | 100 nM -0.15% | 833.33 nM 2.5% | 10000 nM 8.45%

CC(C)N(CC[C@H](c1ccccc1)c1cc(CO)ccc1O)C(C)C [5-hydroxymethyl-tolterodine]
inactive: 1 nM -1.98% | 8.33 nM -1.4% | 100 nM -1.82% | 833.33 nM 2.8% | 10000 nM -3.28%

O=S(=O)(O)c1ccc(-c2c3nc(c(-c4ccc(S(=O)(=O)O)cc4)c4ccc([nH]4)c(-c4ccc(S(=O)(=O)O)cc4)c4nc(c(-c5ccc(S(=O)(=O)O)cc5)c5ccc2[nH]5)C=C4)C=C3)cc1
inactive: 1 nM -2.9% | 8.33 nM -2.68% | 100 nM -5.47% | 833.33 nM -6.51% | 10000 nM -7.03%

CCOc1c2c(c(OCC)c3ccccc13)C(=O)N(c1ccc(CC(=O)NS(=O)(=O)c3ccccc3)cc1)C2
inactive: 1 nM 2.87% | 8.33 nM 0.35% | 100 nM 0.73% | 833.33 nM -1.03% | 10000 nM 0.05%

CC(C)(C)C(=O)Oc1ccc(S(=O)(=O)Nc2ccccc2C(=O)NCC(=O)O)cc1 [sivelestat]
inactive: 1 nM 1.78% | 8.33 nM -0.24% | 100 nM 0.61% | 833.33 nM 1.84% | 10000 nM -1.94%

CNCC(O)c1ccc(O)c(O)c1 (racemic) [DL-Adrenaline]
inactive: 1 nM 1.39% | 8.33 nM -1.53% | 100 nM 1.56% | 833.33 nM -2.05% | 10000 nM -1.47%

c1ccc(-c2ccc(CNc3nc(-c4ccccn4)nnc3-c3ccccc3)cc2)cc1
inactive: 1 nM 1.58% | 8.33 nM 0.74% | 100 nM -1.15% | 833.33 nM -4.89% | 10000 nM -14.7%

Nc1nc(O)c2nc(Br)n([C@@H]3O[C@@H]4COP(=O)(O)O[C@H]4[C@H]3O)c2n1 [8-bromo-cGMP]
inactive: 1 nM 0.61% | 8.33 nM 2.94% | 100 nM 2.06% | 833.33 nM 1.94% | 10000 nM 1.61%

O=C(Cn1ccnc1[N+](=O)[O-])NCCO [etanidazole]
inactive: 1 nM 0.32% | 8.33 nM 0.33% | 100 nM 4.88% | 833.33 nM -1.27% | 10000 nM -0.88%

O=P(O)(O)C(O)(Cc1cnc2ccccn12)P(=O)(O)O [minodronic-acid]
inactive: 1 nM -2.81% | 8.33 nM -1.07% | 100 nM -0.4% | 833.33 nM 2.46% | 10000 nM -1.52%

CC(C)C(=O)SCCCCC[C@H](NC(=O)OC(C)(C)C)C(=O)NC12CC3CC(CC(C3)C1)C2
inactive: 1 nM -5.42% | 8.33 nM -0.36% | 100 nM -0.22% | 833.33 nM 2.47% | 10000 nM -6.65%

COc1ccc(S(=O)(=O)N2CCC[C@H]2C(=O)Nc2cc(C)cc(C)c2)cc1
inactive: 1 nM -4.61% | 8.33 nM -4.21% | 100 nM -5.02% | 833.33 nM -4.87% | 10000 nM 1.64%

CS(=O)(=O)Oc1ccc2c(NC(N)=O)c(C(=O)c3ccc(Cl)cc3Cl)oc2c1 [lirimilast]
inactive: 1 nM -4.96% | 8.33 nM -9.08% | 100 nM -8.83% | 833.33 nM -12.5% | 10000 nM -5.64%

CNC1CC(c2ccc(Cl)c(Cl)c2)c2ccccc21 (stereo not given) [indatraline]
inactive: 1 nM -0.39% | 8.33 nM 0.4% | 100 nM 0.7% | 833.33 nM -3.42% | 10000 nM -10.8%
